Screens: PubChem, National Center for Advancing Translational Sciences (NCATS)
D1 potentiator – Potentiators of Human D1 Dopamine Receptor: qHTS; D(1A) dopamine receptor (Homo sapiens), P21728; HEK293 TREx D1 cells, calcium flux, dopamine EC20 potentiation; potentiation, % at 10 µM; 0.036% of 360,000 active; in the data active = potentiation above about 30%; note: 0% is about no effect
D3 ag – qHTS of D3 Dopamine Receptor Agonist: qHTS | D3R DiscoveRx beta-arrestin cells, luminescence, 90 min | max activation, % | 0.58% of 410,000 active | AID 652048, 2013; in the data active = max activation above about 30%; note: 0% is about no effect
Target sequence (P35462 whole entry, looked up): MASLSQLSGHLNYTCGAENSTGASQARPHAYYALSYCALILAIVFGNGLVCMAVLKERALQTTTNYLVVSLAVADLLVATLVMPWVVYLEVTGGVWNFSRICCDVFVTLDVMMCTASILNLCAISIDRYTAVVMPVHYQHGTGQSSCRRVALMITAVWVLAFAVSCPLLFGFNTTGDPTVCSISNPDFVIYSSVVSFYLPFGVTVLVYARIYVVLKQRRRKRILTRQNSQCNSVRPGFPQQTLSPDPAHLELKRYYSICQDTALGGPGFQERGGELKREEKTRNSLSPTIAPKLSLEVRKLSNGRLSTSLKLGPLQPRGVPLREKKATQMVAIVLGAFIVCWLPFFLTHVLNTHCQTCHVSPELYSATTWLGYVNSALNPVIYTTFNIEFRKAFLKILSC
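Cells at 1500/well, incubated overnight, then treated with pinned compounds (dopamine as control) for 90 min at 37 degrees C. DiscoveRx reagent added for 30 - 60 minutes at room temperature; luminescence read.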
DRD3 antagonist – qHTS of D3 Dopamine Receptor Antagonist: qHTS; 2.5% of 360,000 active; max response, negative = inhibition, %; D3R cells, DiscoveRx beta-arrestin luminescence, antagonist mode; active compounds read low; AID 652054, 2013; in the data active = max response below about -50%; inconclusive = no clear call, values can overlap the other calls; note: % is set by controls: 0 for no effect and ±100 for the full control effect
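Cells plated overnight at 1500 cells/well, then exposed to library compounds with dopamine controls for 90 minutes at 37 degrees C. DiscoveRx reagent added for 30–60 minutes at room temperature; luminescence read, quantitative HTS format.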
D1 agonist – Allosteric Agonists of the Human D1 Dopamine Receptor: qHTS; HEK293 T-REx D1 cells, calcium flux, agonist mode; D(1A) dopamine receptor (Homo sapiens), P21728; activation, % at 2 µM; 1% of 360,000 active; in the data active = activation above about 30%; note: 0% is about no effect
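Tetracycline-induced HEK293 TREx D1 cells, force-coupled to calcium signalling, were dye-loaded with a no-wash calcium kit. Compound was pin-added after a 10 s baseline. Fluorescence was read kinetically at 1 cycle/s for 180 s, with calcium rises flagged as agonism.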
D1 antag – Antagonist of Human D 1 Dopamine Receptor: qHTS. D(1A) dopamine receptor (Homo sapiens), P21728. HEK293 TREx D1 cells, calcium flux, dopamine EC80; active compounds read low. activity change, negative = inhibition, % at 10 µM. 3.2% of 360,000 active; in the data active = activity change below about -30%; note: % is set by controls: 0 for no effect and ±100 for the full control effect
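Tetracycline-induced HEK293 T-REx cells with force-coupled D1 receptor were loaded with a no-wash calcium dye. Compound was added after a 10 s baseline and read kinetically for 180 s; EC80 dopamine was then added and calcium flux followed another 180 s.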
* hit, by the source's call; ? = inconclusive; . = no result given. Rows were chosen to be rich in hits. Some 6.1% of all compounds tested hit in one or more screens of this group.

SMILES	D1 potentiator	D3 ag	DRD3 antagonist	D1 agonist	D1 antag
Cc1ccccc1N/C(=N/S(=O)(=O)c1cc(F)ccc1F)c1ccccc1	-11	4	-5	3	-31*
O=C(CSc1nc2ccsc2c(=O)n1NC(=O)c1ccccc1)Nc1nccs1	0	2	-59*	3	-8
COc1ccc(N(CC(=O)NC2CCCCC2)C(=O)CCC(=O)Nc2nc(C)cs2)cc1	5	7	11	6	21
Cc1cc(C)c2c(=O)n(CC(=O)Nc3ccc(Cl)cc3)sc2n1	-10	8	?	23	-39*
CN(C(=O)COC(=O)COc1ccc2c(c1)CCC2)c1c(N)n(Cc2ccccc2)c(=O)[nH]c1=O	-6	23	2	1	-31*
CC(NC(=O)c1ccc2c(c1)OCO2)c1ccccc1 (centres undefined)	-7	-4	-17	4	-6
CCCn1c(=O)c(C(=O)Nc2cccc(C)n2)c(O)c2ccccc21	4	0	0	4	14
O=C(NCC1CCCO1)c1ccc([N+](=O)[O-])s1 (centres undefined)	2	-1	-2	2	6
COc1ccc(CCNC(=O)C2CCN(Cc3nc(-c4ccc(OC)c(OC)c4)oc3C)CC2)cc1OC	0	6	.	2	10
Cc1ccc(NC(=O)NCC2CCN(Cc3cccc(Cl)c3)CC2)cc1Cl	-6	-24	-51*	10	-22
COc1cccc(-c2csc3nc[nH]c(=O)c23)c1	-5	6	1	3	-34*
CC(C)N1CC(C(=O)Nc2ccc(F)c(Cl)c2)CC1=O (centres undefined)	-1	4	9	6	5
COc1ccc(N(C(=O)c2cccc(C)c2)S(=O)(=O)c2ccc(C)cc2)cc1	0	-21	.	1	7
CCN1CCN(Cc2ccccc2NC(=O)Nc2ccc(C)cc2)CC1	4	-17	-30	2	3
O=C(CSc1nccn1Cc1ccco1)Nc1ccc(F)cc1	-1	0	-4	-1	-13
Cc1nc2ccc(C(=O)Nc3ccc4c(c3)OCC(=O)N4)cn2c1N(C)C(=O)CCc1ccccc1	.	-22	-11	.	.
COc1ccc(N=Nc2ccc(O)c3ncccc23)cc1	-1	-23	-76*	12	45
FC(F)(F)c1cccc(N2CCN(CC3CC=CCC3)CC2)c1 (centres undefined)	5	-17	-66*	3	20
O=C(/C=C/c1ccc(Br)o1)Nc1nccs1	4	-3	3	0	4
Cc1nc2c(c(=O)c3ccccc3n2C)c(=O)n1C1CCCCCC1	0	4	1	154*	9
O=C(c1cc2ccccc2o1)N1CCN(Cc2nc3ccccc3s2)CC1	.	5	7	.	.
C[C@@H]1CCN(C(=O)[C@H](CCCN=C(N)N)NS(=O)(=O)c2cccc3c2NC[C@H](C)C3)[C@@H](C(=O)O)C1	.	95*	.	.	.
COc1ccc(CNCCCSc2ncccn2)cc1OC	-2	-9	-65*	6	8
O=C(CSCc1c(F)cccc1F)Nc1ccccc1	-12	-18	?	1	-74*
Cc1ccc(SCc2c(C(=O)N/N=C/c3ccoc3)nnn2-c2nonc2N)cc1	-18	5	7	3	-45*
SMILES	D1 potentiator	D3 ag	DRD3 antagonist	D1 agonist	D1 antag
CCOc1ncccc1C(=O)OCc1csc(CC(=O)Nc2ccccc2C)n1	-2	0	-22	0	-11
C[C@H](NC(=O)C1(c2ccccc2)CCN(C(=O)OC(C)(C)C)CC1)C(=O)N[C@@H](C(=O)O)c1ccccc1	-1	0	-20	0	6
COc1ccc(C2=NNC(c3cccnc3)=Nc3ccccc32)cc1	-4	7	5	1	18
CC(C)(C)OC(=O)NCCCCCc1nnc(SCc2cccc(F)c2)o1	-8	-5	17	18	-36*
Cc1occc1C(=O)N/N=C/C=C\c1ccccc1[N+](=O)[O-]	-1	-7	-22	-1	15
Cc1ccc2c(c1)nnn2C1CCN(CC(=O)Nc2ccc(F)cc2)CC1	-11	-34	?	0	1
CCOC(=O)C1=C(C)NC(C)=C(C(=O)OCC)C1C(=O)OCC(=O)N(C)C1CCS(=O)(=O)C1 (centres undefined)	-4	2	0	2	-36*
CC(=O)c1c(N2CCN(c3ccccc3)CC2)nc(=S)n(-c2ccccc2)c1C	-6	-11	-53*	11	4
COc1ccc(NC(=O)CN2CCN(CC(=O)Nc3ccccc3OC)CC2)c(OC)c1	-3	4	3	0	-2
CC(C)(C)c1ccc(-c2noc(CCC(N)=O)n2)cc1	-10	4	12	20	-40*
Cc1ccc(NCc2nnc(SCCN3CCCCC3)n2CC2CCCO2)cc1Cl (centres undefined)	-3	-8	-51*	3	7
Cc1ccc(-n2nc3c(N4CCCC(C(=O)NCc5ccccc5C)C4)nnc(C)c3c2C)cc1 (centres undefined)	53*	-10	.	44*	17
CCOc1ccc(-c2cc(NC(=O)c3cccc(Cl)c3)c(C(=O)OC)s2)cc1	-3	-5	.	3	-15
COc1ccc(-c2csc(NC(=O)C3CCN(c4ncnc5sc(C)c(C)c45)CC3)n2)cc1OC	6	47*	56	7	0
Cc1ccc(CNC(=O)CNC(=S)N(Cc2ccccc2)Cc2ccccc2F)cc1	-14	-8	-29	6	-30*
Cc1ccc(-c2nc3sc(C(N)=O)c(N)c3c3c2CCCC3)cc1	-8	26	65	6	-14
O=C1C=C(c2ccc(F)cc2OCc2ccccc2)C[C@@H](c2ccc(F)cc2)C1	-4	42*	-15	7	.
c1ccc2c(C3CCO3)cccc2c1 (centres undefined)	0	1	0	2	-28
Cc1ccc([N+](=O)[O-])c(OCCN2CCc3ccccc3C2)c1	-22	15	-60*	2	-52*
Cc1ccc(S(=O)(=O)N2CCN(S(C)(=O)=O)C2)cc1	-2	18	49	3	-11
CCOCCCNC(=O)c1cc(Sc2cccc(Cl)c2)nc2ccccc12	-3	1	.	7	-60*
CC(CC(=O)c1ccccc1)=NCCCN=C(C)CC(=O)c1ccccc1	.	3	-14	.	.
CC(C)C[C@@H](CSc1ccc(Br)cc1)N1CCN(CC(C)C)CCC1=O	0	-43	-50*	4	4
